Screening data deposited in PubChem by Sanford-Burnham Center for Chemical Genomics.
NPR2 activator = GC-B (human) receptor activation | P20594 | HEK293-GC-B cells, CNP EC30, cGMP TR-FRET; 0% at EC30 CNP, 100% saturating CNP | activation, % at 10 µM | 370,000 compounds, 0.11% hits;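 active means activation at 10 µM reaching about 35% in either raw or pattern-adjusted values, limit read from the data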
NPR1 activator = GC-A (human) enzyme activation | P16066 | HEK293 GC-A cells, cGMP TR-FRET, EC30 ANP; 0% at EC30 ANP, 100% saturating ANP | activation, % at 10 µM | 370,000 compounds, 0.14% hits | AID 1671463; in the data active means activation above about 40%
FAS-TE inh = inhibitors of human fatty acid synthase thioesterase domain; P49327; AID 602261; recombinant FAS-TE, OMFH fluorogenic substrate, fluorescence endpoint; inhibition, % at 15 µM; 360,000 compounds, 0.67% hits;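 active means compounds whose normalised, plate-corrected inhibition of enzyme fluorescence in the single-dose primary screen is 50% or more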;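 further: 0% = DMSO with enzyme and 100% = substrate without enzyme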
A3G deaminase = APOBEC3G (human) deaminase inhibition | Q9HC16 | AID 493012 | 330,000 compounds, 0.28% hits | inhibition, % at 20 µM | recombinant A3G, ssDNA deamination FAM/TAMRA fluorescence;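 active means inhibition of at least 40% at 20 µM, with no more than 30% in the related APOBEC3A deaminase screen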;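 further: plate controls were DMSO wells with A3G for no effect and wells lacking A3G enzyme for full effect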
APOBEC3A inh = blocks human APOBEC3A ssDNA deamination; P31941; recombinant A3A, FAM/TAMRA ssDNA deamination fluorescence; inhibition, % at 20 µM; AID 493011; 330,000 compounds, 0.41% hits;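 active means at least 40% inhibition at 20 µM here, with at most 30% in a related deaminase screen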;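 further: plate controls were A3A with DMSO for no effect and wells lacking A3A enzyme for full effect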
* hit, by the source's call; nt = no result given; ! = not active in a repeat. This is a sample that favours compounds with a hit; in the whole collection about 1.4% have one here.

SMILES	NPR2 activator	NPR1 activator	FAS-TE inh	A3G deaminase	APOBEC3A inh
Cc1cc(Nc2cc(Cl)cc(Cl)c2)cc(=O)n1-c1cc(Cl)cc(Cl)c1	28.1*	21.2	nt	nt	nt
CC1(C2CC2)NC(=O)N(CC(=O)Nc2ccc(Cl)c([N+](=O)[O-])c2)C1=O (stereo not drawn)	-1.8	-1.0	25.9	-6.8	0.3
COC(=O)C1CN(Cc2ccccc2)CCS(=O)(=O)N1Cc1cn(Cc2ccccc2)nn1 (stereo not drawn)	-1.0	2.1	nt	nt	nt
O=S1(=O)c2ccc(Br)cc2OC[C@@H](Cc2ccccc2)N1Cc1cn(CCC2OCCO2)nn1	-5.5	2.6	nt	nt	nt
Cn1cc([N+](=O)[O-])c(C(=O)Nc2nc(-c3ccc(Cl)cc3)cs2)n1	-2.2	60.1*	22.7	-1.0	1.2
Oc1ccc(-c2nc3cnccn3c2Nc2ccc3c(c2)OCCO3)cc1	29.3	41.4*	-2.0	3.8	1.5
Cc1c(C(N)=O)sc2nc(-c3ccccc3)cn12	74.0*	3.9	-3.9	-2.7	-2.2
CSCC[C@H](NC(=O)[C@H](Cc1ccccc1)n1c(=O)[nH]c2ccccc2c1=O)C(=O)N1CCC[C@H]1C(=O)O	83.3*	5.8	1.1	-9.8	-4.1
Brc1ccc(Cn2c(-c3cncs3)nc3ccccc32)cc1	5.2	53.2*	20.7	-0.5	-3.9
COc1ccc(S(=O)(=O)Nc2cccc(N(C)S(C)(=O)=O)c2)cc1Br	37.4*	33.6	3.8	-6.5	-2.1
Cc1ccc(-n2c(SCC(=O)c3ccc(F)cc3)nnc2-c2cccnc2)cc1	7.4	-2.0	nt	nt	nt
CC(=O)c1c(C)[nH]c(C(=O)CN(C)CC(=O)Nc2ccccc2Cl)c1C	-0.1	-1.3	-1.2	-6.0	-0.5
CC[C@@]12C(=O)N(c3cccc(Br)c3)C(=O)N1[C@H](c1ccc(Br)cc1)[C@@H]1C(=O)N(C(C)(C)C)C(=O)[C@@H]12	-5.0	-12.3	57.5*	-8.4	-1.1
COc1cc(/C=N\NC(=O)c2cccc(Cl)c2)ccc1Oc1ccc([N+](=O)[O-])cn1	1.0	-4.7	30.0	-7.4	-3.7
CC(C)(C)C(=O)c1c(N)[nH]c(C(=O)c2ccccc2)c1-c1ccc(Cl)cc1	-9.4	-15.5	6.4	nt	nt
Cc1ccc(C(=O)c2cc([N+](=O)[O-])ccc2N2CCOCC2)cc1	-0.4	-10.0	24.8	nt	nt
CC(C)(C)C(=O)Cn1ncc(Br)c(Br)c1=O	1.5	61.9*	6.8	nt	nt
CCCCNC(=O)NS(=O)(=O)c1ccc(NC(=O)CSc2nnc(-c3cccs3)n2-c2ccc(OC)cc2)cc1	1.7	-3.2	nt	nt	nt
CC(C)c1ccc(OCC(=O)NN2C(=O)c3ccccc3C2=O)c(Br)c1	5.0	4.2	21.4	-12.4	-1.5
O=C(O)c1ncc(Cl)c(Cl)c1Cl	1.8	1.7	-6.7	-4.2	-3.9
COc1ccc(CCC(=O)Nc2cc([N+](=O)[O-])ccc2OC)cc1	-6.7	-4.2	47.9	-5.4	-1.2
Cc1ccc(S(=O)(=O)N2CCC(C(=O)Nc3ccc(S(=O)(=O)N4CCOCC4)cc3)CC2)cc1	2.6	-0.4	14.1	nt	nt
CCOC(=O)c1cnc2c(c(C)nn2-c2ccc(C)cc2)c1Cl	-11.4	60.2*	19.5	-8.1	-3.3
CCOc1ccc(NC(=S)NCCCN2CCN(c3ccc(OC)cc3)CC2)cc1	-1.2	-0.4	-3.0	-7.3	-8.4
OC(COCC(F)(F)C(F)(F)C(F)(F)C(F)F)Cn1c2ccc(Cl)cc2c2cc(Cl)ccc21 (stereo not drawn)	nt	nt	56.0*	-8.7	-2.7
SMILES	NPR2 activator	NPR1 activator	FAS-TE inh	A3G deaminase	APOBEC3A inh
Cc1ccccc1OCC(=O)Nc1sc(C(=O)Nc2cccc(C)c2C)c(C)c1C#N	-8.8	55.8*	-6.1	-4.8	1.7
C[C@H](CO)N1C[C@H](C)[C@@H](CN(C)C(=O)Nc2ccc3c(c2)OCO3)Oc2c(NC(=O)Nc3ccc(C(F)(F)F)cc3)cccc2C1=O	-4.9	-3.9	75.6*	-0.4	2.6
Cc1c(C(=O)Nc2ccc(Cl)cc2)c2ccccn2c1C(=O)c1ccccc1	-3.0	-2.4	21.9	-3.3	2.0
CCCCCCN1CCS(=O)(=O)N(Cc2ccc(C)cc2)C(C(=O)OC)C1 (stereo not drawn)	-2.6	-1.1	nt	nt	nt
CC(C)c1ccc(NC(=O)c2csnn2)cc1	3.7	8.2	0.8	-6.3	4.9
O=C1[C@H]2[C@@H](c3ccc(Cl)cc3)N3C(=O)N(c4cccc(Br)c4)C(=O)[C@@]3(Cc3ccc(Cl)cc3)[C@H]2C(=O)N1C1CCCCC1	0.4	-0.7	91.1*	-4.2	15.3
Cc1nc2n(n1)C(O)c1cc([N+](=O)[O-])ccc1S2 (stereo not drawn)	nt	nt	nt	-9.7	44.5*
Nc1nc2c(nc(Br)n2[C@@H]2O[C@@H]3COP(=O)(O)O[C@H]3[C@H]2O)c(=O)[nH]1	114.0*	116.2*	-3.9	-3.5	0.0
